Bioassay records: PubChem BioAssay, National Center for Advancing Translational Sciences (NCATS)
Sampled rows, rich in hits. Any-hit rate of the full collection: about 3.3%.
DRD3 agonist – D3 dopamine receptor (human) agonism. P35462. 0.58% of 410,000 active. D3R DiscoveRx beta-arrestin cells, luminescence, 90 min. max activation, %; in the data active = max activation above about 30%; note: 0% is about no effect
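Cells at 1500/well, incubated overnight, then treated with pinned compounds (dopamine as control) for 90 min at 37 degrees C. DiscoveRx reagent added for 30 - 60 minutes at room temperature; luminescence read.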
DRD3 antagonist – blocks the human D3 dopamine receptor; 2.5% of 360,000 active; D3R cells, DiscoveRx beta-arrestin luminescence, antagonist mode; active compounds read low; max response, negative = inhibition, %; in the data active = max response below about -50%; inconclusive = no clear call, values can overlap the other calls; note: % is set by controls: 0 for no effect and ±100 for the full control effect
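Cells plated overnight at 1500 cells/well, then exposed to library compounds with dopamine controls for 90 minutes at 37 degrees C. DiscoveRx reagent added for 30–60 minutes at room temperature; luminescence read, quantitative HTS format.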
PI4K2A inh – PI4K2A (human) kinase inhibition. Q9BTU6. purified PI4K2A, ADP-Glo luminescence, 1 h; active compounds read low. activity change, negative = inhibition, % at 76.9 µM. 0.13% of 420,000 active. AID 1346378; in the data active = activity change below about -50%; inconclusive = mostly about -30% to -49%;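 note: -100% = wells without enzyme as full effect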
Target sequence (Q9BTU6 whole entry, looked up): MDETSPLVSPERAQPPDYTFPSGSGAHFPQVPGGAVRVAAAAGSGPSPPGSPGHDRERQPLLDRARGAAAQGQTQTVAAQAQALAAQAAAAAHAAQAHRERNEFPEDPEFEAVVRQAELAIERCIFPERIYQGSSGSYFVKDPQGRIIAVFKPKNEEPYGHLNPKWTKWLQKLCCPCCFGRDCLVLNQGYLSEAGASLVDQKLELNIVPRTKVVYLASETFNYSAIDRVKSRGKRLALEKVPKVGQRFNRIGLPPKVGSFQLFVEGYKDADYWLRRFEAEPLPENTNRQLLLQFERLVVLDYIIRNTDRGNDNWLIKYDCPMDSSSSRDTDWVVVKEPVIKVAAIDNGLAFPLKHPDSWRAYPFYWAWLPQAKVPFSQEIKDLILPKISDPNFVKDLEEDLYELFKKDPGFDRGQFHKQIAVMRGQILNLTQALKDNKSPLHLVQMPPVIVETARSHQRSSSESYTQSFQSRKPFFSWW
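ADP-Glo luminescence measured ADP generated by PI4K2A enzyme (4 ug/mL before mixing) with 1.2 mM PI substrate (pre-mix) and 300 microM ATP (pre-mix). Tris pH7.5 buffer with MgCl2, Triton X-100; 1 h reaction at ambient temperature.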
LDHA inh – blocks human lactate dehydrogenase A. purified LDHA, NADH/diaphorase-resazurin fluorescence; active compounds read low. activity change, % (values are at about 110 or 230 µM). 0.15% of 480,000 active; in the data active = activity change below about -30%; inconclusive = mostly about -25% to -30%;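 note: plate controls were DMSO wells for no effect and wells without enzyme for full effect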
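Remaining NADH was detected by diaphorase (0.133 mg/mL) converting 37 µM resazurin to fluorescent resorufin, read at 0 and 20 minutes. The preceding 5-minute room-temperature reaction used 2 nM LDHA, 0.2 mM sodium pyruvate and 0.06 mM NADH at pH 7.4.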
PI5P4K alpha inh – blocks human PI5P4K alpha kinase activity | P48426 | PI5P4Kalpha enzyme, ADP-Glo luminescence, 60 min; active compounds read low | max response, % | 1.2% of 330,000 active; active = max response of -50% or lower; inconclusive = between -30% and -50%; inactive = -30% or higher; note: value at the top dose of about 77 µM; % is set by controls: 0 for no effect and ±100 for the full control effect
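Luminescence from ADP-Glo served as readout of PI5P4Kalpha activity in a qHTS format. Reaction: enzyme, substrate, compound, ATP at 5 microM final, 60 min at RT.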
* hit, by the source's call; ? = inconclusive; / = not tested or not shown.

SMILES	DRD3 agonist	DRD3 antagonist	PI4K2A inh	LDHA inh	PI5P4K alpha inh
COc1cc(N=Nc2ccc(Br)cc2)cc(C=O)c1O	-2.8	-74.9*	-1.8	6.7	?
CCOC(=O)CSc1nsc(SCC(=O)OCC)c1C#N	-2.9	-0.1	-1.1	-7.2	-0.7
C[C@H](CO)N1C[C@H](C)[C@@H](CN(C)C(=O)Nc2ccc(C(F)(F)F)cc2)Oc2c(cccc2N(C)C)C1=O	-74.6	-130.1*	3.3	-6.2	1.9
O=c1oc(-c2ccc(F)cc2)nn1CC(O)COc1ccc2ccccc2c1 (stereo not given)	/	/	/	-30.2*	/
COc1ccccc1CNS(=O)(=O)CCNC1CCCCC1	-24.5	-73.4*	-1.0	1.2	8.5
COc1ccc(/C=C(\C#N)C(=O)NCC2CCCO2)cc1OC (stereo not given)	-0.6	13.2	8.3	-4.1	1.1
COc1ccccc1N1CCN(CC(=O)NC(=O)NCc2ccccc2)CC1	-6.0	-4.7	-4.4	-5.0	6.6
COCCn1c(C(=O)NCc2ccc(OC)cc2)nc2ccccc2c1=O	/	/	/	-17.1	/
O=C(Nc1cccc2cccnc12)c1csc([C@@H]2O[C@H](CO)[C@H](O)[C@H](O)[C@H]2O)n1	-21.2	-116.9*	-8.1	-3.0	3.6
COCCn1nnnc1C(c1ccccc1OC)N1CCN(c2ccccc2F)CC1 (stereo not given)	3.2	0.0	-0.6	-5.9	0.6
COc1ccc(CN(C)CCc2ccccn2)cc1OC	-4.2	-76.0*	-0.4	-22.6	-11.5
CC(C)[C@H](NC(=O)OCc1ccccc1)C(=O)OCc1ccc(C#N)cc1	/	/	/	7.6	/
O=C(Oc1ccc(Cl)c2cccnc12)N1CCCCC1	3.3	19.2	-1.2	-2.8	/
COc1cccc(/C=C/C(=O)c2ccc(NS(=O)(=O)c3ccc(C)cc3)cc2)c1	-8.6	-53.9*	11.2	-6.7	-2.3
O=C(Oc1ccc(Cl)c2cccnc12)c1cccnc1	-7.1	-70.0*	-8.0	7.4	-4.6
CCOC(=O)c1c(C2COc3ccccc3O2)csc1NC(=O)c1ccccc1 (stereo not given)	33.2*	-7.8	-19.1	-4.1	/
O=C1C(Cl)=C(N2CCN(c3ccccc3[N+](=O)[O-])CC2)C(=O)c2ccccc21	-16.0	-60.3*	?	23.0	-1.4
CCc1ccc2oc(C(=O)NCC(c3ccc(OC)cc3)N3CCCCC3)c(C)c2c1 (stereo not given)	-16.1	-76.6*	0.0	-1.9	-1.1
O=C(O)COc1ccccc1C=NNC(=O)Cc1cc(=O)[nH][nH]1	/	/	-14.0	/	/
O=C(NCc1ccccc1CN1CCCC1)c1ccc(Cl)c(S(=O)(=O)N2CCCC2)c1	-31.0	-50.2*	-3.1	-2.7	4.0
CCN(CC)C(=S)SCc1c(C)c(C)c(Br)c(C)c1C	/	/	/	-3.4	/
Cc1ccc(-c2csc(N/N=C/c3ccco3)n2)cc1	0.6	7.4	8.1	0.0	/
COc1ccc(S(=O)(=O)NC2CCCCC2)cc1C(=O)N1CCCCC1	2.4	-65.9*	-10.0	-4.3	4.3
O=C(Nc1nc(N2C(=O)c3ccccc3C2=O)n(-c2ccccc2)n1)c1ccccc1	1.8	41.7	-0.2	12.6	5.2
O=C(O)CN1C(=O)/C(=C\c2ccccc2OCc2ccccc2)SC1=S	-1.5	8.6	-7.8	-9.4	-15.2
SMILES	DRD3 agonist	DRD3 antagonist	PI4K2A inh	LDHA inh	PI5P4K alpha inh
Cc1cc2nc(C3CCN(CC4COc5ccccc5O4)CC3)[nH]c2cc1C (stereo not given)	-1.0	-50.2*	0.7	-6.1	-1.2
CCOc1ccc(OCC(=O)NCCS(=O)(=O)N2CCN(c3ccccc3)CC2)cc1	-5.8	-11.0	-0.5	2.9	0.4
O=C(OCC(=O)N1CCCC1)c1cc([N+](=O)[O-])ccc1Cl	3.9	2.9	7.8	-7.3	0.5
CCc1nnc(NC(=O)C2Cc3ccccc3CN2S(=O)(=O)c2cccs2)s1 (stereo not given)	8.9	?	-9.4	3.7	?
COc1ccc(Nc2nc(N3CCN(c4ccccc4)CC3)c3nccnc3n2)cc1	/	/	/	-2.9	/
FC(F)(F)c1ccc(Cl)c(NC(=S)N/N=C/c2ccccc2Cl)c1	-0.7	-65.9*	-2.2	0.4	3.9
CC(=O)Sc1nc(-c2ccccc2)[nH]c1S(=O)(=O)c1ccc(C)cc1	2.9	6.3	0.3	-0.5	-80.6*
